# Compounds with a hit are over-represented: about 2% of the library has one in this group of screens.
# Fam108B inh = blocks mouse Fam108B hydrolase in RBBP9 counter-screen; recombinant Fam108B, FP-Rh probe fluorescence polarization; inhibition, % at 9.51 µM; 300,000 tested, 0.33% active; AID 1947;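 active means inhibition above the screen mean inhibition plus 3 SD, computed separately per campaign, cut at about 18% in these data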;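 further: inhibitors lower polarization as less probe binds the enzyme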
# LYPLA2 inh = blocks human lysophospholipase 2, a PME1 counter-screen. inhibition, % at 5.9 µM. recombinant LYPLA2, FP-Rh probe fluorescence polarization. O95372. 320,000 tested, 0.38% active. AID 2177;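 active means inhibition above the screen-wide mean plus 3 SD, limit set per campaign, cut at about 26% in these data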;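 further: 0% = LYPLA2 with DMSO and 100% = wells lacking LYPLA2 enzyme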
# GSTO1 inh = blocks human GSTO1 in RBBP9 counter-screen; 300,000 tested, 1.1% active; inhibition, % at 5.96 µM; AID 1974; recombinant GSTO1, activity-based probe fluorescence polarization;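 active means inhibition above the campaign mean inhibition plus 3 SD, cut at about 35% in these data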;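 further: 0% = GSTO1-1 with DMSO and 100% = wells lacking GSTO1-1 enzyme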
# LYPLA1 counter = counter-screen for PME1 inhibitors: inhibitors of human LYPLA1; O75608; recombinant LYPLA1, FP-Rh probe fluorescence polarization; inhibition, % at 5.9 µM; 320,000 tested, 0.16% active; AID 2174;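 active means inhibition above the mean of all tested compounds plus 3 SD, set per campaign, cut at about 14% in these data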;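 further: inhibitors block serine hydrolase probe labeling of LYPLA1 so polarization falls; 0% = enzyme with DMSO and 100% = wells lacking LYPLA1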
# PREPL inhibitor = inhibitors of human prolyl oligopeptidase-like enzyme PREPL. recombinant PREPL, fluorescence polarization activity-based probe. 320,000 tested, 0.68% active. Q4J6C6. inhibition, % at 5.96 µM; in the data active means inhibition above about 43%;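 further: 0% = enzyme with DMSO and 100% = wells lacking enzyme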
# Target sequence (Q4J6C6 whole entry, looked up): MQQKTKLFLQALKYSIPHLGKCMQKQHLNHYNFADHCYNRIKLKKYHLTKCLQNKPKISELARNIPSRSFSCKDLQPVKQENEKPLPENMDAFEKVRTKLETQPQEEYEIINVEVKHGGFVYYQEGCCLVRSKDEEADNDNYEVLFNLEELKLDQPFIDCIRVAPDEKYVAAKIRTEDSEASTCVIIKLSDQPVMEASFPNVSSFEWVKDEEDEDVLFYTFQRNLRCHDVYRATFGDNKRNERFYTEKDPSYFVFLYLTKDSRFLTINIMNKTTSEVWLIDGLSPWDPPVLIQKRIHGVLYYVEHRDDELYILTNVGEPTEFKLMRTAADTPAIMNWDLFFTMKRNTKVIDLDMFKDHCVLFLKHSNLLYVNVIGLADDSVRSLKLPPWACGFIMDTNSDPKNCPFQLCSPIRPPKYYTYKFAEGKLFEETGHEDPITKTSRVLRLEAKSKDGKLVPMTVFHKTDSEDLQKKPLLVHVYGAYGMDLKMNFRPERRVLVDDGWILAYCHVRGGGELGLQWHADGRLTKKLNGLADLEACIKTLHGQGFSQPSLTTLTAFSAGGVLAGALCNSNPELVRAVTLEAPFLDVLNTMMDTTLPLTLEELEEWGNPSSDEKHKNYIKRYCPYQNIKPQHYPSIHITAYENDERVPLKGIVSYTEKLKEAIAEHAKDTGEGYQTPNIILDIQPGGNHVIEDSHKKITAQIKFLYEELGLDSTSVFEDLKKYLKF
# PME-1 primary = PME-1 (human) inhibition. Q9Y570. 320,000 tested, 0.53% active. inhibition, % at 5.9 µM. recombinant PME-1, FP-Rh probe fluorescence polarization. AID 2130;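 active means inhibition above the campaign mean of all compounds plus 3 SD, cut at about 26% in these data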;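 further: competitive labeling of PME-1 active site by serine hydrolase directed probe; 0% = PME-1 with DMSO and 100% = wells lacking PME-1 enzyme; inhibitors block probe labeling so polarization falls and inhibition rises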
# GSTO1 inh conf = confirmation of human GSTO1 inhibitors | shares compounds with GSTO1 inh | recombinant GSTO1, probe fluorescence polarization | inhibition, % at 5.96 µM | 2,400 tested, 54% active | AID 2176;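 active means inhibition above the primary screen's cutoff, its mean inhibition plus 3 SD, cut at about 35% in these data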;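 further: loss of polarization as inhibitors block binding of rhodamine sulfonate ester activity probe; 0% = GSTO1 with DMSO and 100% = wells lacking GSTO1 enzyme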
# GSTO1 recomb ABPP = inhibitors of recombinant human GSTO1; gel ABPP SE-Rh probe fluorescence; shares compounds with GSTO1 inh; inhibition, % at 1 µM; 130 tested, 30% active;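 active means inhibition of the enzyme GSTO1 above about 75%, limit read from the data; inactive means inhibition below that limit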
# * marks the source's active call; other numbers are inactive results; · = no result shown.
SMILES,Fam108B inh,LYPLA2 inh,GSTO1 inh,LYPLA1 counter,PREPL inhibitor,PME-1 primary,GSTO1 inh conf,others
CN1/C(=C\C=Nc2ccc3ccccc3c2)C(C)(C)c2ccccc21,2.5,-2.9,7.4,-4.2,41.8,4.4,·,
Oc1ccc(O)c(/C(=N/Nc2ccccc2)c2ccccc2)c1,5.4,1.5,39.8*,-0.9,9.8,3.2,5.7,
O=C(c1cccc(C(=O)N2CCN(c3ncccn3)CC2)c1)N1CCN(c2ncccn2)CC1,1.2,0.0,-1.6,-0.8,20.5,6.7,·,
CN(Cc1ccccc1)C(=O)CC(=O)N(C)Cc1ccccc1,-2.0,1.7,-0.9,-0.1,6.0,-4.6,·,
CO[C@H]1/C=C/O[C@@]2(C)Oc3c(C)c(O)c4c(O)c(c(C=NN5CCN(C)CC5)c(O)c4c3C2=O)NC(=O)/C(C)=C\C=C\[C@H](C)[C@H](O)[C@@H](C)[C@@H](O)[C@@H](C)[C@H](OC(C)=O)[C@@H]1C,8.3,-2.3,62.3*,2.7,4.1,3.3,54.7*,
O=C(N/N=C/c1cc([N+](=O)[O-])ccc1O)c1c[nH]c2ccccc12,9.7,-9.5,-6.6,-4.8,14.7,12.6,·,
COc1cc(Sc2ccc(C)cc2)c(OC)cc1N,6.2,5.5,47.3*,1.1,47.2*,3.6,7.4,
O=c1cc(CCl)nc(Cc2c(Cl)cccc2Cl)[nH]1,1.0,7.7,92.5*,0.2,13.8,0.2,96.9*,GSTO1 recomb ABPP=82.0*
CCOC(=O)CCN(Cc1sccc1C)S(=O)(=O)c1ccc(F)cc1,-5.8,4.3,3.6,2.5,6.9,6.1,·,
CCN(CC)CCNC(=O)c1cc(Nc2ccc(OC)c(OC)c2)nc2ccccc12,-1.0,-7.2,7.6,-0.7,42.3,-3.5,·,
CC(C)C(=O)Nc1c(-c2ccc(Cl)cc2)c(=O)c2ccccc2n1C,-6.7,-3.9,4.2,3.5,4.7,-2.4,·,
COc1ccc(C(=O)OCCN2CCN(C3=NS(=O)(=O)c4ccccc43)CC2)cc1OC,-1.9,5.0,-1.3,1.0,-1.1,-0.3,·,
O=S(=O)(c1ccc2c(c1)CCN2)N1CCCC1,·,3.6,·,0.8,4.2,-5.6,·,
Cn1c(N)c(C(=O)COC(=O)CNC(=O)c2ccccc2F)c(=O)n(C)c1=O,·,·,·,·,19.7,·,·,
O=C(CCN1C(=O)/C(=C\c2ccccc2F)SC1=S)N1CCCCC1,2.7,2.9,47.0*,1.6,17.1,3.2,10.7,
O=C(NN1C(=O)c2ccccc2NC1c1ccc([N+](=O)[O-])o1)c1ccccc1 (centres undefined),-4.3,0.6,44.1*,2.1,8.5,7.4,6.2,
Cc1c(O)cc2c(c1O)C(=O)CC(c1ccc(O)cc1)O2 (centres undefined),2.2,2.2,50.8*,-4.5,15.3,-1.1,10.1,
CCOC(=O)N1CCN(CC(=O)Nc2ccc(F)cc2F)CC1,0.4,4.7,43.0*,-3.3,8.8,6.4,9.6,
N#C/C(=C\c1ccc(O)c(O)c1)C(=O)Nc1cccc2ncccc12,13.4,-8.6,56.1*,-14.5,29.0,28.5*,28.5,
COc1ccc2nc3ccccc3nc2c1N,0.2,-0.6,59.8*,-0.6,27.5,6.4,9.2,
CCN(CC)S(=O)(=O)c1ccc(C)c(NS(=O)(=O)c2cc(/C=C/C(=O)O)cc(OC)c2OC)c1,1.3,-7.3,39.0*,-2.1,-11.1,-9.1,24.3,
CC(=O)c1ccc(NC(=O)c2cccc(S(=O)(=O)N3CCN(C)CC3)c2)cc1,1.3,0.7,-5.3,-4.6,-12.2,-0.1,·,
COc1ccc(/C=C2/C(=O)N(Cc3ccccc3)N=C2C)cc1,-0.1,6.0,39.8*,5.7,-1.9,1.2,7.1,
CCCC(=O)N/N=C1\CS(=O)(=O)N(C)c2ccsc21,-2.2,-13.1,8.1,-5.3,-1.2,-7.3,·,
COc1ccc(C(=O)c2c(C(F)(F)F)oc3c2C(=O)c2ccccc2C3=O)cc1,6.6,-3.2,63.2*,-3.1,17.3,11.9,65.7*,
SMILES,Fam108B inh,LYPLA2 inh,GSTO1 inh,LYPLA1 counter,PREPL inhibitor,PME-1 primary,GSTO1 inh conf,others
Cc1cccnc1NC(=O)CCC(=O)c1cccs1,·,1.2,·,2.4,6.7,5.5,·,
O=C1C=CC(=O)C(C2=C3C(=O)N(CCc4ccccc4)CC(=O)N3CCC2)=C1,2.4,-3.3,74.6*,0.9,17.9,-4.0,6.8,
CN(C)C(CNc1ccc(S(C)(=O)=O)cc1[N+](=O)[O-])Cc1ccccc1 (centres undefined),4.2,5.0,14.1,5.8,23.3,20.8,·,
CO[C@H]1C=CO[C@@]2(C)Oc3c(C)c(O)c4c(O)c(c(C=NN5CCN(C)CC5)c(O)c4c3C2=O)NC(=O)C(C)=CC=C[C@H](C)[C@H](O)[C@@H](C)[C@@H](O)[C@@H](C)[C@H](OC(C)=O)[C@@H]1C,5.3,3.8,76.9*,-1.7,9.3,0.9,69.9*,
CCOc1ccc(NS(=O)(=O)c2ccc(-c3ccc(=O)[nH]n3)o2)cc1,3.3,4.8,-2.9,-1.9,3.2,2.9,·,
NC1=C(Br)C(=O)c2ccccc2C1=O,5.3,1.7,65.5*,1.0,15.9,7.5,28.2,
O=C1CC(CC(=O)N/N=C/c2ccccc2[N+](=O)[O-])=NN1,-3.0,1.1,52.0*,-2.9,8.1,-5.5,12.4,
Cc1nn(-c2ccccc2)c2[nH]c(=O)c(CNc3ccc(N4CCOCC4)cc3)cc12,3.2,3.9,38.7*,3.4,23.4,2.0,0.0,
O=C1/C(=C\c2ccc(O)c(O)c2)N=C2CCCCCN12,-2.6,1.3,44.4*,-1.9,-5.5,-6.0,5.9,
CC(=O)Nc1ccc(C(=O)N/N=C/c2ccccc2OCc2ccccc2)cc1,-11.5,-19.8,-13.3,-20.1,-6.9,-20.7,·,
CCS(=O)(=O)NCc1ccc2[nH]c3c(c2c1)CCCC3,5.7,-7.9,46.5*,-1.1,21.9,15.6,59.6*,
Cc1ccc(NC(=O)CCl)c(C)c1,0.2,2.8,82.0*,-2.6,10.6,-5.6,90.7*,
O=C(Cn1nc(CNc2ccc(Cl)cc2)[n+]2c1CCCCC2)c1ccc(Br)cc1,4.2,-10.8,7.4,-0.3,39.0,9.3,·,
CCc1nnc(NS(=O)(=O)c2ccc(NC(=O)c3ccc(Cl)cc3)cc2)s1,7.8,9.4,-1.9,-1.8,9.0,6.8,·,
CCOc1ccc(S(=O)(=O)N(CC)CC(=O)NCc2ccccn2)cc1C,3.2,-4.0,0.6,-3.8,14.0,-8.5,·,
O=C(N/N=C/c1c[nH]c2ccccc12)c1ccc(O)c(O)c1,-2.6,-4.9,39.6*,-3.6,0.4,9.7,10.7,
CCn1c(-c2ccccc2)c(C(=O)CCl)c2ccccc21,-0.1,5.1,60.5*,11.0,20.2,2.4,76.0*,
Cc1ccc2nc(N3CCC(C(=O)O)CC3)nc(-c3ccccc3)c2c1,1.1,3.6,54.1*,-4.4,-4.2,-6.0,57.7*,
Cc1[nH]c2ccccc2c1/C=N/NS(=O)(=O)c1ccccc1,3.3,-9.1,7.2,-6.5,22.1,5.4,·,
COc1ccc(/C=N/Nc2ncnc3c2[nH]c2ccccc23)c(OC)c1OC,7.3,-2.3,8.3,-3.1,-0.3,6.0,·,
CCN(CC)c1ccc2c(c1)CCCN2,2.0,5.3,42.1*,6.2,32.4,1.4,4.6,

# Source: PubChem BioAssay (The Scripps Research Institute Molecular Screening Center)
